{
  "source": "PubChem BioAssay (EPA / NIEHS)",
  "note": "The source made the active and inactive calls. Rule for the calls: active = hit-call score of the fitted dose curve at least 0.9, where 1 is the maximum; inactive = score below 0.9.",
  "data": [
    {"assay": "APR_HepG2_CellLoss_1hr: Apredica 1-hour HepG2 Assay for Cell Loss (AID 2282668);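 note: curves fitted both ways against DMSO so gain or loss of cells counts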", "settings": "high-content imaging", "protocol": "APR_HepG2_1hr is a cell-based, multiplexed-readout assay that uses HepG2, a human liver cell line, with measurements taken at 1 hour after chemical dosing in a 384-well plate.APR_HepG2_CellLoss_1hr is one of 10 assay component(s) measured or calculated from the APR_HepG2_1hr assay. It is designed to make measurements of cell number, a form of viability reporter, as detected with fluorescence intensity signals by HCS Fluorescent Imaging technology.Data from the assay component APR_HepG2_CellLoss_1hr was analyzed into 1 assay endpoint. This assay endpoint, APR_HepG2_CellLoss_1hr, was analyzed with bidirectional fitting relative to DMSO as the negative control and baseline of activity. Using a type of viability reporter, measures of all nuclear dna for gain or loss-of-signal activity can be used to understand the viability at the cellular-level. Furthermore, this assay endpoint can be referred to as a secondary readout, because this assay has produced multiple assay endpoints where this one serves a viability function. To generalize the intended target to other relatable targets, this assay endpoint is annotated to the cell cycle intended target family, where the subfamily is proliferation.\nCells were treated with dimethyl sulfoxide (DMSO) as a solvent control at a final concentration of 0.5% v/v or with compounds in DMSO with a resulting final DMSO concentration of 0.5% v/v. Compound treatment was done at concentrations of 0.39, 0.78, 1.56, 3.12, 6.24, 12.5, 25, 50, 100, and 200 uM in duplicate on each plate. Cells were treated with compounds for 1, 24, or 72 hr. Carbonyl […] m-chloro-phenylhydrazone (CCCP) and taxol were used as positive controls for mitochondrial function and cytoskeletal stability, respectively; DMSO served as the negative control for this experiment. Cells were fixed by the direct addition of 50 uL formaldehyde in Hank's Balanced Salt Solution (HBSS) to a final concentration of 3.7%. After incubation in the fixation medium for 30 min at room temperature (293-298 K), cells were rinsed twice with HBSS and treated with cell permeabilization buffer (16 uL of 0.5% Triton X-100) for 10 min at room temperature (293-298 K) before labeling. For mitochondrial membrane potential and mitochondrial measurements, pre-fixed cells were incubated with 50 uL of MitoTracker Red CMXRos (Invitrogen) at a concentration of 250 nM for 30 min before fixation. In the remaining cases, post-fixed cells were labeled by incubation with a multiplexed mixture of primary antibodies in HBSS for 60 min at room temperature (293-298 K) to detect immunoreactivity of c-Jun (1:500), phospho-histone H3 (1:100), phospho-histone H2A.x (1:200), p53 (1:400), alpha-tubulin (1:200) and Hoechst 33342 (2 ug/mL). Cells were labeled for multiplexed imaging on two separate plates: a) Hoechst 33342, MitoTracker Red, phospho-histone H3, and alpha-tubulin, and b) Hoechst 33342, phospho-histone H2A.x, and c-Jun. A final rinse with HBSS (50 uL) was performed before analysis. The primary and secondary antibodies for the proteins were phospho-histone H3 (rabbit anti-phospho-histone H3 and FITC-donkey anti-rabbit IgG), phospho-histone H2A.x (mouse anti-phospho-histone H2A.x and FITC-donkey anti-mouse IgG), c-Jun (rabbit anti-phospho-c-Jun and Cy3-donkey anti-rabbit IgG), p53 (sheep anti-p53 and Cy5-donkey anti-sheep IgG), alpha-tubulin (mouse anti-alpha-tubulin and Cy5-donkey anti-mouse IgG). These antibodies are available as the CellCiphr HepG2 assay kit (Millipore).Digital images of each well were captured using a Cellomics ArrayScan VTI (Thermo Scientific Cellomics) (0.8 NA objective, 0.63x optical coupler, and XF-93 filter set) at 20x magnification. The images were acquired using the autofocus feature of the ArrayScan instrument, which entails the following steps. First, the camera focuses on channel 1 (Hoechst 33342), where nuclei are identified. Second, a Z offset of 1 um is used for capturing mitochondria (MitoTracker Red). […]", "values": [
      {"molecule": "CS(=O)(=O)c1cc(C(F)(F)F)ccc1C(=O)c1cnoc1C1CC1", "outcome": "inactive"},
      {"molecule": "O=c1n(Cl)c(=O)n(Cl)c(=O)n1Cl", "outcome": "inactive"},
      {"molecule": "C=C(C)CN(CC)c1c([N+](=O)[O-])cc(C(F)(F)F)cc1[N+](=O)[O-]", "outcome": "inactive"},
      {"molecule": "Nc1c(Cl)c(F)nc(OCC(=O)O)c1Cl", "outcome": "inactive"},
      {"molecule": "COCC(=O)N(c1c(C)cccc1C)C(C)C(=O)OC", "note": "(stereo not given)", "outcome": "inactive"},
      {"molecule": "CCOP(=O)(OCC)Oc1nc(Cl)c(Cl)cc1Cl", "outcome": "inactive"},
      {"molecule": "OC(c1ccc(Cl)cc1)(c1ccc(Cl)cc1)C(Cl)(Cl)Cl", "AC50": "89.3 µM (active)"},
      {"molecule": "COc1ccc(-c2ccccc2)cc1NNC(=O)OC(C)C", "outcome": "inactive"},
      {"molecule": "CCN(CC)C(=O)C(C)Oc1cccc2ccccc12", "note": "(stereo not given)", "outcome": "inactive"},
      {"molecule": "COP(=S)(OC)Oc1ccc([N+](=O)[O-])c(C)c1", "outcome": "inactive"},
      {"molecule": "CC1(C)CCC(=Cc2ccc(Cl)cc2)C1(O)Cn1cncn1", "note": "(stereo not given)", "outcome": "inactive"},
      {"molecule": "CC1(C)CON(Cc2ccccc2Cl)C1=O", "outcome": "inactive"},
      {"molecule": "CCC(C)n1c(=O)[nH]c(C)c(Br)c1=O", "note": "(stereo not given)", "outcome": "inactive"},
      {"molecule": "Cc1ccc(N=CN(C)C=Nc2ccc(C)cc2C)c(C)c1", "outcome": "inactive"},
      {"molecule": "CCN(CC)c1nc(C)cc(OP(=S)(OC)OC)n1", "outcome": "inactive"},
      {"molecule": "Clc1nc(Cl)nc(Nc2ccccc2Cl)n1", "outcome": "inactive"},
      {"molecule": "CCOP(=S)(OCC)Oc1nc(Cl)n(C(C)C)n1", "outcome": "inactive"},
      {"molecule": "O=C(O)c1c(Cl)ccc2cc(Cl)cnc12", "outcome": "inactive"},
      {"molecule": "CC(C)NC(=O)N1CC(=O)N(c2cc(Cl)cc(Cl)c2)C1=O", "outcome": "inactive"},
      {"molecule": "CCCCC(O)(Cn1cncn1)c1ccc(Cl)cc1Cl", "note": "(stereo not given)", "outcome": "inactive"},
      {"molecule": "CCCC(=NOCC)C1=C(O)CC(CC(C)SCC)CC1=O", "note": "(stereo not given)", "outcome": "inactive"},
      {"molecule": "Cc1cnc(C2=NC(C)(C(C)C)C(=O)N2)c(C(=O)O)c1", "note": "(stereo not given)", "outcome": "inactive"},
      {"molecule": "CC(C)N1C(=O)N(c2ccccc2)CSC1=NC(C)(C)C", "outcome": "inactive"},
      {"molecule": "COCc1cnc(C2=NC(C)(C(C)C)C(=O)N2)c(C(=O)O)c1", "note": "(stereo not given)", "outcome": "inactive"},
      {"molecule": "CCCN(CC)CC1COC2(CCC(C(C)(C)C)CC2)O1", "note": "(stereo not given)", "outcome": "inactive"},
      {"molecule": "Cc1nc(N(C)C)nc(OC(=O)N(C)C)c1C", "outcome": "inactive"},
      {"molecule": "CC(C)(C)C(=O)C(Oc1ccc(Cl)cc1)n1cncn1", "note": "(stereo not given)", "outcome": "inactive"},
      {"molecule": "COc1cc(Cl)c(OC)cc1Cl", "outcome": "inactive"},
      {"molecule": "CCOc1nc(F)cc2nc(S(=O)(=O)Nc3c(Cl)cccc3Cl)nn12", "outcome": "inactive"},
      {"molecule": "COc1cc(OC)nc(NC(=O)NS(=O)(=O)c2ncccc2OCC(F)(F)F)n1", "outcome": "inactive"},
      {"molecule": "N#Cc1c[nH]cc1-c1cccc2c1OC(F)(F)O2", "outcome": "inactive"},
      {"molecule": "CC1(C)C(C=C(Cl)Cl)C1C(=O)OC(C#N)c1cccc(Oc2ccccc2)c1", "note": "(stereo not given)", "outcome": "inactive"},
      {"molecule": "CC1(C)C(C(=O)OC(C#N)c2cccc(Oc3ccccc3)c2)C1(C)C", "note": "(stereo not given)", "outcome": "inactive"},
      {"molecule": "N#Cc1c(Cl)cccc1Cl", "outcome": "inactive"},
      {"molecule": "CSC(=O)c1c(C(F)F)nc(C(F)(F)F)c(C(=O)SC)c1CC(C)C", "outcome": "inactive"},
      {"molecule": "Nc1cnn(-c2ccccc2)c(=O)c1Cl", "outcome": "inactive"},
      {"molecule": "O=C(Nc1ccccc1-c1ccc(Cl)cc1)c1cccnc1Cl", "outcome": "inactive"},
      {"molecule": "Clc1cccc(C(Cl)(Cl)Cl)n1", "outcome": "inactive"},
      {"molecule": "CCOc1nc(C(Cl)(Cl)Cl)ns1", "outcome": "inactive"},
      {"molecule": "COP(=S)(OC)SCn1nnc2ccccc2c1=O", "outcome": "inactive"}
    ]}
  ]
}
